nsP2pro inh: Primary qHTS for inhibitors of NSP2Pro chikungunya virus (CHIKV) | Polyprotein P1234 (Chikungunya virus (strain S27-African prototype)), Q8JUX6 | FRET peptide cleavage, nsP2pro, fluorescence 1 h | Potency, µM (highest dose often 24.9 µM), without a hit: at the highest dose activity change, negative = inhibition, usual class: inhibitors | hit rate 1.1% among 31,000 | AID 1964107, 2024; further: nearly all actives have a fitted effect of over 60% in size
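Enzyme 150 nM, substrate 2.5 uM (both final); Tris-HCl 10 mM pH 8.0 + 0.01% Tween 20; cpd up to 25 uM, 7 pts; 15 min preinc., 1 h RT; fluorescence ex 525/em 598.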
CHIKV nsP2 cell: Secondary cell base assay for inhibitors of NSP2Pro Chikungunya virus (CHIKV); shares compounds with nsP2pro inh; cell-based CHIKV nsP2 protease reporter assay; Potency, µM (top dose mostly 51.1 µM), inactives show at the top dose activity change, negative = inhibition, actives largely listed as inhibitors; hit rate 10% among 450; AID 1964100, 2024; further: nearly all actives have a fitted effect of over 70% in size
CHIKV NSP2 FL: Selectivity profile for inhibitors of NSP2Pro chikungunya virus (CHIKV): Full length NSP2 enzyme counterscreen (CHIKV-NSP2) | shares compounds with nsP2pro inh | hit rate 39% among 410 | AID 1964101, 2024 | Potency, µM (series often up to 50.7 µM), without a hit: top-dose activity change, negative = inhibition, usual class: inhibitors | Full-length CHIKV NSP2 protease enzymatic counterscreen; further: nearly all actives have a fitted effect of over 65% in size
Furin counter: Selectivity profile for inhibitors of NSP2Pro chikungunya virus (CHIKV): Human furin counterscreen; shares compounds with nsP2pro inh; hit rate 6% among 410; Recombinant human furin enzymatic counterscreen, fluorogenic substrate; Potency, µM (series often up to 50.6 µM), for inactives: at the top dose activity change, negative = inhibition, most hits filed as inhibitors
NS23 peptide cs: Selectivity profile for inhibitors of NSP2Pro chikungunya virus (CHIKV): Endogenous NS2/3 peptide Counterscreen; shares compounds with nsP2pro inh; Purified CHIKV nsP2 protease, endogenous NS2/3 peptide cleavage; Potency, µM (series often up to 51 µM), for inactives: at the highest dose activity change, negative = inhibition, usual class: inhibitors; hit rate 34% among 410; AID 1964103, 2024; further: nearly all actives have a fitted effect of over 55% in size
Papain cs: Selectivity profile for inhibitors of NSP2Pro chikungunya virus (CHIKV): Papain Counterscreen. shares compounds with nsP2pro inh. purified papain protease activity, enzymatic inhibition. Potency, µM (titrated, usually from 51 µM), without a hit: at the highest dose activity change, negative = inhibition, hits mostly inhibitors. hit rate 5% among 410
Target sequence (P00784 whole entry, looked up): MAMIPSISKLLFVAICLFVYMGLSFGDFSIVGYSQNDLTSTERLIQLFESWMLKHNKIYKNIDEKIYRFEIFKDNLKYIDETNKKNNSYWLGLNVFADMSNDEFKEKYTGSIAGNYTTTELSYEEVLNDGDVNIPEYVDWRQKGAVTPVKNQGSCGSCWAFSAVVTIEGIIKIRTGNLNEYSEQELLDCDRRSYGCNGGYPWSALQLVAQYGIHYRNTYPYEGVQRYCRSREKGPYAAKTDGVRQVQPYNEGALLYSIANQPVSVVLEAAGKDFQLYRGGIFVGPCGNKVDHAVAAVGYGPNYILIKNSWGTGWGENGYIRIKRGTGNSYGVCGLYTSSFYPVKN
nsP2pro conf qHTS: Confirmatory qHTS for inhibitors of NSP2Pro chikungunya virus (CHIKV) | shares compounds with nsP2pro inh | CHIKV nsP2 protease enzymatic activity, qHTS | hit rate 43% among 410 | Potency, µM (top dose mostly 25.5 µM), inactives show at the top dose activity change, negative = inhibition, hits mostly inhibitors; further: nearly all actives have a fitted effect of over 75% in size
HCV NS3 counter: Selectivity profile for inhibitors of NSP2Pro chikungunya virus (CHIKV): NS34A-HCV Counterscreen. shares compounds with nsP2pro inh. HCV NS3/4A protease biochemical counterscreen. Potency, µM (doses to about 50.9 µM), actives largely listed as inhibitors. hit rate 20% among 410; further: nearly all actives have a fitted effect of over 55% in size
* marks the source's active call; other numbers are inactive results; i = inactive; ? = inconclusive; [ ] = dose if it differs, or a comment. Only a selection was taken, and hits are over-represented in it overall. The call rests on the fitted dose curve. On the % scale 0 is the no-effect control and ±100 the full control effect; potency means the concentration at half of the fitted maximal effect.

SMILES	nsP2pro inh	others
C=C(C)C(=O)O[C@H]1[C@H]2C(=C)C(=O)O[C@@H]2C[C@@H](C)[C@@H]2O[C@@H]2C(=O)[C@](C)(O)[C@@H]1OC(=O)C(=C)C	-3%[10 µM]
O=C(NCc1c[nH]c2ncccc12)c1ccccc1Cl	4%[39.2 µM]
O=S(=O)(c1ccccc1)n1nc(-c2ccccc2)nc1NCc1ccc(Cl)cc1	-10%
O=C(COc1ccccc1CNc1ccc(F)cc1)Nc1ccc(Cl)cc1	29%
O=C1c2cccc(O)c2C(=O)c2c(O)cc(CO)cc21	?	CHIKV nsP2 cell=-9%;CHIKV NSP2 FL=-1%;Furin counter=-6%;NS23 peptide cs=-13%;Papain cs=-13%;nsP2pro conf qHTS=10%;HCV NS3 counter=i
FC(F)(F)c1ccc(CNc2nc(-c3ccccc3C(F)(F)F)nc3ccccc23)cc1	i
Cc1ccc(CNc2ncnc3ccc(-c4ccc(CO)o4)cc23)o1	?	CHIKV nsP2 cell=14%;CHIKV NSP2 FL=18%;Furin counter=-11%;NS23 peptide cs=i;Papain cs=46%;nsP2pro conf qHTS=8%;HCV NS3 counter=i
COc1ccccc1OC1(C(=O)O)CCN(Cc2cccnc2)CC1	1%
COC(=O)C1=C(C)NC(C)=C(C(=O)OCCc2ccc(N3CCN(C(c4ccccc4)c4ccccc4)CC3)cc2)C1c1cccc([N+](=O)[O-])c1 (configuration not stated)	1%
COc1cccc(-c2nc3cc(NC(=O)c4ccc(C)c([N+](=O)[O-])c4)ccc3o2)c1	-7%
CCOc1cccc(CN2CCc3c(c(CN(C(C)=O)c4ccccc4)nn3C)C2)c1O	0%
CCOC(=O)c1cccc(NCC2=CC(C)(C)Oc3ccc(OC)cc32)c1	-11%
COc1ccc2ccccc2c1CN(C)CC(=O)Nc1ccc(N2CCOCC2)cc1	-8%
Cc1ccc(C(=O)N2CCN(c3ccc([N+](=O)[O-])cc3)CC2)cc1Cl	-6%
O=C(c1cc(-c2ccco2)[nH]n1)N1CCC(n2cnc3ccccc32)C1 (configuration not stated)	0.71µM*	CHIKV nsP2 cell=?;CHIKV NSP2 FL=7.3µM*;Furin counter=-8%;NS23 peptide cs=?;Papain cs=-3%;nsP2pro conf qHTS=?;HCV NS3 counter=3.3µM*
Cc1cccc(-n2cnc3cc(C(=O)N4CCC(C#N)CC4)ccc32)c1	1%
COc1cccc(CN2CCOCCNC(=O)CC2)c1	-12%
Cc1cc(N[S+](=O)([O-])c2cc3c(cc2Cl)CCC(=O)N3)ccc1Br	i
c1ccc(-c2nc(C3CCOCC3)no2)c(OC2CCN(C3CCCC3)C2)c1 (configuration not stated)	-9%
COC(=O)C1=CO[C@@H](O[C@@H]2O[C@H](CO)[C@@H](O)[C@H](O)[C@H]2O)[C@H]2[C@@H]1C=C[C@]21C=C([C@H](C)OC(=O)/C=C/c2ccc(O)cc2)C(=O)O1	1.6µM*	CHIKV nsP2 cell=-29%[17.6 µM];CHIKV NSP2 FL=3.4µM*;Furin counter=-3%[17.3 µM];NS23 peptide cs=?;Papain cs=-10%[17.2 µM];nsP2pro conf qHTS=1.3µM*;HCV NS3 counter=?
CC1CC2OCC3(O)CCC(O)C(C14CC(c1ccoc1)OC4=O)C23CO (configuration not stated)	-21%
COCCN(C)Cc1ccc2nc3sc(C(=O)N(C)C4CCCCC4)cn3c2c1	1%
Oc1ccc(NCc2ccccc2OCc2ccc(Cl)cc2)cc1	2.4µM*	CHIKV nsP2 cell=12µM*;CHIKV NSP2 FL=13µM*;Furin counter=-12%;NS23 peptide cs=?;Papain cs=-12%;nsP2pro conf qHTS=?;HCV NS3 counter=13µM*
O=C(Nc1ccccc1)NC1CCCN(c2ccc3nnc(-c4ccccc4)n3n2)C1 (configuration not stated)	-1%
FC(F)(F)c1cc(-c2ccc(CNc3nc(-c4ccccc4C(F)(F)F)nc4ccccc34)cc2)cc(C(F)(F)F)c1	0%
SMILES	nsP2pro inh	others
O=C(NCc1nnc(-c2cc3ccccc3[nH]2)s1)c1ccccc1	-1%
CCCCCCCCCCCCCCCCCC(=O)O	?	CHIKV nsP2 cell=5%;CHIKV NSP2 FL=3.7µM*;Furin counter=5%;NS23 peptide cs=-19%;Papain cs=21µM*;nsP2pro conf qHTS=4µM*;HCV NS3 counter=i
CCCCCC(O)/C=C/C1C(O)CC(=O)C1C/C=C/CCCC(=O)O (configuration not stated)	-11%
Oc1ccc(C(O)CNCCCCCCNCC(O)c2ccc(O)c(O)c2)cc1O (configuration not stated)	?	CHIKV nsP2 cell=91%;CHIKV NSP2 FL=?;Furin counter=26µM*;NS23 peptide cs=-10%;Papain cs=-4%;nsP2pro conf qHTS=26%;HCV NS3 counter=i
Cc1cn([C@@H]2O[C@H](CO)[C@@H](O)[C@H]2O)c(=O)nc1N	-8%
O=C(NCc1cccs1)c1cc2nc(-c3ccco3)cc(C(F)(F)Cl)n2n1	5.6µM*	CHIKV nsP2 cell=14%;CHIKV NSP2 FL=-3%;Furin counter=-16%;NS23 peptide cs=-19%;Papain cs=-2%;nsP2pro conf qHTS=-16%;HCV NS3 counter=i
Cc1cc(N[S+](=O)([O-])c2ccc(NC(=O)Cc3ccc(F)c(F)c3)cc2)no1	-1%
OCCN1CCN(CCCN2c3ccccc3C=Cc3ccccc32)CC1	8.8µM*	CHIKV nsP2 cell=-2%;CHIKV NSP2 FL=?;Furin counter=-8%;NS23 peptide cs=-4%;Papain cs=2%;nsP2pro conf qHTS=0%;HCV NS3 counter=i
COc1cc2c(cc1-c1ccc(CO)cc1)NC(=O)C21CCN(C)CC1	1%[39.2 µM]
Oc1cc(NCc2ccc(Cl)cc2)cc2cccnc12	3%

Bioassay records (PubChem)
